Reference: PubChem BioAssay

Key:
[1] = system: Botulinum neurotoxin type F light chain protease (Clostridium botulinum); assay: Botulinum neurotoxin type F light chain protease inhibition, multiplex microsphere flow cytometry, validation set (AID 588459); conditions: multiplex microsphere protease substrate cleavage assay, at 10 µM, active compounds read high
[2] = molecular target: Botulinum neurotoxin type A (Clostridium botulinum) (UniProt P0DPI0); assay: BoNT/A light chain protease inhibitors, biochemical, multiplex microsphere flow cytometry, validation set (AID 588460); conditions: at 10 µM, active compounds read high
Sequence of Botulinum neurotoxin type A (Clostridium botulinum) (P0DPI0 whole entry, looked up): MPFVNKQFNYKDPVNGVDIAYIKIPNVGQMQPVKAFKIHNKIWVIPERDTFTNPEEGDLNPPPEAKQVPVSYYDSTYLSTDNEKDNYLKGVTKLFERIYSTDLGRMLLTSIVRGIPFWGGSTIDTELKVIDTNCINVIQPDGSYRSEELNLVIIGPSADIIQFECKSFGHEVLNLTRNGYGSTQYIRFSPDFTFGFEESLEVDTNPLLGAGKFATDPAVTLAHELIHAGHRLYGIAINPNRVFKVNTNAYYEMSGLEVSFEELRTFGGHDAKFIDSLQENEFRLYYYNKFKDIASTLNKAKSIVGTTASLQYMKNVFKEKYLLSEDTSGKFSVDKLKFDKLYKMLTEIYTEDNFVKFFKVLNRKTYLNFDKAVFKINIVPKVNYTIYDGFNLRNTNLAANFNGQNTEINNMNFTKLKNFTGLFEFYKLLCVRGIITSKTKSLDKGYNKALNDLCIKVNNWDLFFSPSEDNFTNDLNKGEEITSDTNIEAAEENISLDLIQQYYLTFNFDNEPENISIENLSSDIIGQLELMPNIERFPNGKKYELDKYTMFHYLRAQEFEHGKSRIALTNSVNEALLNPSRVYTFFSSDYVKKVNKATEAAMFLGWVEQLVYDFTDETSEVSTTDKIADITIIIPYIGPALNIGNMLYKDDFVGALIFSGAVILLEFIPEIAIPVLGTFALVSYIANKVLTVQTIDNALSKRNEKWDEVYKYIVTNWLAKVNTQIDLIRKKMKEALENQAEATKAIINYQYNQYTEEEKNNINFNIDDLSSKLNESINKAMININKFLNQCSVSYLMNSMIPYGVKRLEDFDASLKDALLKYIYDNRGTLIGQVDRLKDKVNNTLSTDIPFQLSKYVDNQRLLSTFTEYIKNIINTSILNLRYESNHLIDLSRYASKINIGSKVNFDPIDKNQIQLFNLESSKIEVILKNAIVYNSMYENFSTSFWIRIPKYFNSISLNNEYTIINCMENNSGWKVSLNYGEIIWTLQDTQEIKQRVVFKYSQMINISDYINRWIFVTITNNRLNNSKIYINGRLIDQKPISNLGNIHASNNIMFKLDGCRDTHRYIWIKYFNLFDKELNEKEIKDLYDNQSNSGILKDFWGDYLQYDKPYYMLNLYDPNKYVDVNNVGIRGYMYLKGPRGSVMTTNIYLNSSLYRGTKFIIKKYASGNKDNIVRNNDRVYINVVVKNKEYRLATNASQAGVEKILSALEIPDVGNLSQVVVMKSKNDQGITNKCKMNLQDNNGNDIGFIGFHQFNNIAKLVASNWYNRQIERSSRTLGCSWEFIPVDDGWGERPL

[3] = molecular target: Lethal factor (Bacillus anthracis) (UniProt P15917); assay: Lethal factor protease inhibitors, Bacillus anthracis, multiplex microsphere cleavage assay, validation set (AID 588461); conditions: flow cytometry, at 10 µM, active compounds read high
Sequence of Lethal factor (Bacillus anthracis) (P15917 whole entry, looked up): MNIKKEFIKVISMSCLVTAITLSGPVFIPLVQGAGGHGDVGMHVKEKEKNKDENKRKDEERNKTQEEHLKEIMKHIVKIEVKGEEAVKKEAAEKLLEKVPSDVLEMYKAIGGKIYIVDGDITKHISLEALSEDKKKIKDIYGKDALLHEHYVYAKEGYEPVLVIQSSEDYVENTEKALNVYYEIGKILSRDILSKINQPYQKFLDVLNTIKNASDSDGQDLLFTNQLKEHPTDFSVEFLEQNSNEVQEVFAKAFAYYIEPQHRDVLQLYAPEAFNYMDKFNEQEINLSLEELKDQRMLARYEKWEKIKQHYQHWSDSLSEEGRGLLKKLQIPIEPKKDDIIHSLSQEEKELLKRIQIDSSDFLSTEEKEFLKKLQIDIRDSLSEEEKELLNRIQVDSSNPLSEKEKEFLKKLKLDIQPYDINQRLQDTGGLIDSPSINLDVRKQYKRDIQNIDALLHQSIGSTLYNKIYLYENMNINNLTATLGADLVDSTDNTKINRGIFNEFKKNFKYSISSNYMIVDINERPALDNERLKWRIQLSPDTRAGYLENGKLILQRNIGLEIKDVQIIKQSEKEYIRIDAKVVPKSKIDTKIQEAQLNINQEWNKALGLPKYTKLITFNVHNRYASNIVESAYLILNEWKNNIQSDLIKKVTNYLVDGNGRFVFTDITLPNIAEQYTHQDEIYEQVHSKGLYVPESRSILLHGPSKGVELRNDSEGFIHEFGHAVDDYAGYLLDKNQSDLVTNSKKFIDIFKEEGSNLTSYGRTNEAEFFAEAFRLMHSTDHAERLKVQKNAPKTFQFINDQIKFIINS

Measured: inhibition

NS(=O)(=O)c1ccc(CNC(=O)c2cc(-c3ccccc3)nc3ccccc23)cc1
inactive: [1] 0.5% | [2] 0.4% | [3] -4.8%

COc1cc2c(cc1OC)-c1nnc(C)n1C(C)(C)C2
inactive: [1] 0.7% | [2] 0.2% | [3] -2.5%

CCOc1ccccc1OCCOc1ccc(F)cc1
inactive: [1] 0.7% | [2] -1.2% | [3] 6.2%

O=C(NCCCCCc1nc2ccccc2[nH]1)c1ccccc1Cl
inactive: [1] 1.4% | [2] 0.3% | [3] 3.6%

NC(N)=NC(N)=Nc1ccc2ccccc2c1
inactive: [1] 3.6% | [2] 1% | [3] 1.8%

COc1cc2c(cc1NCc1ccc3c(c1)OCO3)oc1ccccc12
inactive: [1] -2.5% | [2] -0.9% | [3] -15.7%

NCCCC(N)(C(=O)O)C(F)F (stereo not drawn)
inactive: [1] -3% | [2] 0.5% | [3] -2.1%

COC(=O)c1cc(-c2ccc(C)o2)nc2ccccc12
inactive: [1] 1.8% | [2] 2% | [3] 2.2%

O=c1oc2c(CN3CCN(CCO)CC3)c(O)ccc2cc1-c1ccccn1
inactive: [1] -0.2% | [2] 0.8% | [3] -4.2%

OC[C@@H](O)[C@@H](O[C@H]1O[C@H](CO)[C@@H](O)[C@H](O)[C@H]1O)[C@H](O)[C@@H](O)CO
inactive: [1] 3.7% | [2] 0.6% | [3] 3.8%

COc1cc2c(cc1OC)C(c1ccc(-c3cc(Cl)ccc3Cl)o1)=NCC2
inactive: [1] 0.4% | [2] 0.7% | [3] -4.2%
